According to PubChem BioAssay (EPA / NIEHS):
Results filed as inconclusive are left out. The source made the active and inactive calls. Rule for the calls, unless noted: active = hit-call score of the fitted dose curve at least 0.9, where 1 is the maximum; inactive = score below 0.9.

Key:
[1] = system: SRY-box transcription factor 17 (SOX17) Protein Expression, Deisenroth Lab, SOX17 (gene 64321); test: CCTE_Deisenroth_DEVTOX-GLR_Endo_SOX17: CCTE's DevTox GLR-Endo Assay Evaluation of SRY-box transcription factor 17 (SOX17) Protein Expression, Deisenroth Lab (AID 2284413)
Protocol: CCTE_Deisenroth_DEVTOX-GLR_Endo assay is a cell-based, multiplex-readout assay that uses RUES2-GLR, a human pluripotent cell line, with measurements taken at 48 hours after chemical dosing in a 384-well microplateCCTE_Deisenroth_DEVTOX-GLR_Endo_SOX17 is 1 of 4 assay components calculated from the CCTE_Deisenroth_DEVTOX-GLR_Endo assay and it measures the percentage of cells in an endoderm state. Using a type of inducible fluorescent protein reporter, gain-of-signal activity can be used to understand changes in gene expression with fluorescent microscopy. The percentage of SOX17+ cells are determined by calculating the number of SOX17+ cells divided by the cell count. To generalize the intended target to other relatable targets, this assay component is annotated to the transcription factor intended target family, where the subfamily is SRY-related HMG-box.Data from the assay component CCTE_Deisenroth_DEVTOX-GLR_Endo_SOX17 was analyzed as 1 assay endpoint. The endpoint is the percent change in SOX17+ cell population relative to the 0.2% DMSO control in the CCTE_Deisenroth_DEVTOX-GLR_Endo assay. This assay endpoint can be referred to as a primary readout since this assay has produced multiple assay endpoints where this one serves as a measure of endoderm differentiation.
(§1) All assay protocols are aligned to the DevTox GLR-Endo assay workflow. Cells are seeded into 384-well microplates for 24 hours prior to initiating differentiation in defined media for a total duration of 48 hours. A total of two chemical exposures are administered in 24-hour intervals during the 48-hour differentiation period. At the assay termination point, cells are fixed and stained with a fluorescent dye demarcating the nucleus. High-content imaging is used to acquire brightfield and fluorescent channel images across 5 fields per well. Cell identification and mean biomarker fluorescence intensities are calculated with image analysis software to determine the total cell counts for viability assessment and the biomarker expression frequency for each lineage-dependent assay. A typical experimental design tests a 10-point concentration series (1 nM - 200 uM) for 28 compounds in single technical replicate. Assay plate controls include non-differentiated pluripotent cells (baseline control), lineage-specific differentiated cells (differentiation control), and DMSO solvent exposed differentiated cells (solvent control). Experiments typically comprise a minimum of four experimental replicates (n=4).

[2] = system: Brachyury (BRA) Protein Expression, TBXT (gene 6862); test: CCTE_Deisenroth_DEVTOX-GLR_Endo_BRA: CCTE's DevTox GLR-Endo Assay Evaluation of Brachyury (BRA) Protein Expression, Deisenroth Lab (AID 2284417)
Summary of the method: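 RUES2-GLR human pluripotent cells, seeded 24 h, then differentiated 48 h in defined media with two chemical exposures 24 h apart (10-point series, 1 nM - 200 uM). Fixed, nuclear-stained, imaged; endpoint is percent BRA+ cells minus 0.2% DMSO control.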

[3] = CCTE_Deisenroth_DEVTOX-GLR_Endo_CellCount: Viability Assessment in CCTE's DevTox GLR-Endo Assay, Deisenroth Lab (AID 2284420)
Protocol: CCTE_Deisenroth_DEVTOX-GLR_Endo assay is a cell-based, multiplex-readout assay that uses RUES2-GLR, a human pluripotent cell line, with measurements taken at 48 hours after chemical dosing in a 384-well microplateCCTE_Deisenroth_DEVTOX-GLR_Endo_CellCount is 1 of 4 assay components calculated from the CCTE_Deisenroth_DEVTOX-GLR_Endo assay and it measures cell count. Using fluorescent nuclear staining, loss-of-signal activity can be used to understand changes in cell viability with fluorescent microscopy. It is designed to make measurements of nuclei counts as a surrogate for cell number, as detected with optical fluorescence microscopy by Perkin Elmer Harmony nuclei detection algorithm. To generalize the intended target to other relatable targets, this assay component is annotated to the cell cycle intended target family, where the subfamily is cytotoxicity.Data from the assay component CCTE_Deisenroth_DEVTOX-GLR_Endo_CellCount was analyzed as 1 assay endpoint. The endpoint the percent change in cell count relative to the 0.2% DMSO control in the CCTE_Deisenroth_DEVTOX-GLR_Endo assay. Furthermore, this assay endpoint can be referred to as a primary readout, because this assay has produced multiple assay endpoints where this one serves as a measure of cytotoxicity.
as §1

[4] = system: SRY-box transcription factor 2 (SOX2) Protein Expression, Deisenroth Lab, SOX2 (gene 6657); test: CCTE_Deisenroth_DEVTOX-GLR_Pluri_SOX2: CCTE's DevTox GLR-Pluri Assay Evaluation of SRY-box transcription factor 2 (SOX2) Protein Expression, Deisenroth Lab (AID 2284428)
Summary of the method: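 Percent SOX2+ cells (SOX2+ count per total cells, fluorescent imaging) in RUES2-GLR human pluripotent line, expressed relative to 0.2% DMSO. Compounds dosed twice at 24 h intervals during 48 h, 1 nM - 200 uM, 10 concentrations.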

[5] = CCTE_Deisenroth_DEVTOX-GLR_Pluri_CellCount: Viability Assessment in CCTE's DevTox GLR-Pluri Assay Evaluation of Total Cell Counts, Deisenroth Lab (AID 2284430)
Summary of the method: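 Cytotoxicity readout: fluorescent nuclei counts by high-content imaging, expressed as percent change relative to 0.2% DMSO. Human RUES2-GLR pluripotent line differentiated 48 h, dosed twice at 24-h intervals across 1 nM - 200 uM (10 points).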

[6] = system: SRY-box transcription factor 17 (SOX17) Protein Expression, Deisenroth Lab, SOX17 (gene 64321); test: CCTE_Deisenroth_DEVTOX-GLR_Pluri_SOX17: CCTE's DevTox GLR-Pluri Assay Evaluation of SRY-box transcription factor 17 (SOX17) Protein Expression, Deisenroth Lab (AID 2284427; active = hit-call score of the fitted dose curve at least 0.9, where 1 is the maximum)
Summary of the method: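 The endpoint is SOX17+ cells as a fraction of cell count, corrected for the 0.2% DMSO control and obtained by high-content fluorescence imaging of fixed cells. Cells were RUES2-GLR under a 48-hour endoderm differentiation, dosed twice at 24-hour intervals over 1 nM–200 uM.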

[7] = system: Brachyury (BRA) Protein Expression, Deisenroth Lab, TBXT (gene 6862); test: CCTE_Deisenroth_DEVTOX-GLR_Pluri_BRA: CCTE's DevTox GLR-Pluri Assay Evaluation of Brachyury (BRA) Protein Expression, Deisenroth Lab (AID 2284429; active = hit-call score of the fitted dose curve at least 0.9, where 1 is the maximum)
Summary of the method: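 Percent BRA+ cells (BRA+ count over total cells) by high-content imaging of fixed RUES2-GLR cultures, corrected by 0.2% DMSO control. Cells received two doses over 48-hour differentiation, 1 nM–200 uM, n=4 experiments.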

Nc1nc2ncc(CNc3ccc(C(=O)N[C@@H](CCC(=O)O)C(=O)O)cc3)nc2c(=O)[nH]1
outcome [1]: inactive | outcome [2]: inactive | outcome [3]: inactive | outcome [4]: inactive | outcome [5]: inactive

CC[C@H](C)C(=O)O[C@H]1C[C@@H](C)C=C2C=C[C@H](C)[C@H](CC[C@@H]3C[C@@H](O)CC(=O)O3)[C@H]21
AC50 [1]: 6.57 µM (active) | AC50 [2]: 54.2 µM (active) | AC50 [3]: 2.81 µM (active) | AC50 [6]: 100 µM (active) | AC50 [4]: 14.5 µM (active) | AC50 [7]: 20.8 µM (active) | AC50 [5]: 9.67 µM (active)

Cn1c(=O)c2c(ncn2C)n(C)c1=O
outcome [1]: inactive | outcome [2]: inactive | outcome [3]: inactive | outcome [4]: inactive | outcome [5]: inactive

NC(=O)NO
outcome [1]: inactive | outcome [2]: inactive | AC50 [3]: 61.3 µM (active) | outcome [6]: inactive | outcome [4]: inactive | outcome [7]: inactive | outcome [5]: inactive

O=C1CCC(N2C(=O)c3ccccc3C2=O)C(=O)N1 (configuration not stated)
AC50 [1]: 1.56 µM (active) | outcome [2]: inactive | outcome [3]: inactive | outcome [4]: inactive | outcome [7]: inactive | outcome [5]: inactive

O=C(O)c1cc(N=Nc2ccc(S(=O)(=O)Nc3ccccn3)cc2)ccc1O
outcome [1]: inactive | outcome [3]: inactive | outcome [6]: inactive | AC50 [4]: 100 µM (active) | outcome [7]: inactive | outcome [5]: inactive

C[C@](N)(Cc1ccc(O)c(O)c1)C(=O)O
outcome [1]: inactive | outcome [2]: inactive | outcome [3]: inactive | AC50 [4]: 0.308 µM (active) | AC50 [7]: 153 µM (active) | outcome [5]: inactive
